Source: PubChem (The Scripps Research Institute Molecular Screening Center)
Hits are enriched below; roughly 1.1% of the tested compounds scored in any of these assays.
NCOA2 inhibitor = inhibition of GAL4-SRC2 driven luciferase reporter, primary screen, SRC2 inhibitor project, cell-based, luminescence; Nuclear receptor coactivator 2 (Homo sapiens), Q15596; HEK293 GAL4-SRC2 luciferase reporter; inhibition, % at 9 µM; 370,000 compounds, 0.17% hits; AID 651957, 2012;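 active = inhibition above the mean inhibition of all tested compounds plus 3 SD, set per campaign, cut at about 52% in these data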;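 also: 0% = DMSO treated cells and 100% = cells given Gossypol at 36 µM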
GalR3 antag = GalR3 antagonists in HEK293 cells, primary screen, cell-based, fluorescence readout; Galanin receptor type 3 (Homo sapiens), O60755; HEK293 GalR3-CNG cAMP membrane potential fluorescence; galR3 body fused to GalR1 C-terminus; inhibition, % at 3 µM; 360,000 compounds, 0.44% hits;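 active = inhibition above the screen-wide average plus 3 SD, cut at about 13% in these data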;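 also: forskolin and galanin both at EC90 stimulate the cells; cAMP rise reported by CNG channel membrane potential dye signal; 0% = forskolin plus galanin with DMSO and 100% = forskolin alone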
NR2F2 inh = NR2F2 transcriptional activity inhibitors, primary screen, cell-based, luciferase reporter, HEK293T, luminescence | AID 686940, 2013 | 370,000 compounds, 0.7% hits | COUP transcription factor 2 (Homo sapiens), P24468 | inhibition, % at 8.6 µM | HEK293T NGFI-A luciferase reporter;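 active = inhibition above a per-plate cutoff, mean inhibition of test wells between control levels plus 3 SD, cut at about 38% in these data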;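 also: cells cotransfected with COUP-TFII expression vector driving the NGFI-A reporter; 0% = median of COUP-TF2 test wells and 100% = reporter-only cells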
SRC1 inh = SRC1 coactivator transcriptional activity inhibitors, primary screen, cell-based, luminescence; Nuclear receptor coactivator 1 (Homo sapiens), Q15788; HEK293 GAL4-SRC1 luciferase reporter; inhibition, % at 3.6 µM; 360,000 compounds, 0.12% hits; AID 588354, 2011;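 active = inhibition above the campaign mean plus 3 SD, with each screening campaign given its own cutoff, cut at about 60% in these data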;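 also: 0% = DMSO treated cells and 100% = gossypol at 36 µM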
NCOA3 inh = SRC3 coactivator transcriptional activity inhibitors, primary screen, cell-based, luminescence. HEK293 GAL4-SRC3 luciferase reporter. inhibition, % at 3.6 µM. 360,000 compounds, 0.17% hits. AID 588352, 2011;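 active = inhibition above a per-campaign cutoff, the mean of all compounds plus 3 SD, cut at about 60% in these data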;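 also: 0% = DMSO-treated cells and 100% = gossypol-treated cells at 36 µM; higher means less SRC3-driven luciferase light from the GAL4 reporter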
NR5A2 inv ag = LRH-1 (NR5A2) inverse agonists, primary screen, cell-based, luminescence, HEK293T, StAR-luciferase reporter. AID 602396, 2012. inhibition, % at 3.6 µM. Nuclear receptor subfamily 5 group A member 2 (Homo sapiens), O00482. 360,000 compounds, 0.13% hits. LRH-1 transfected, 24 h;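 active = inhibition above the mean inhibition of all tested compounds plus 3 SD, cut at about 73% in these data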;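 also: 0% = DMSO wells and 100% = reporter-only cells lacking LRH-1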
GalR3 antag conf = GalR3 antagonist hit confirmation, cell-based, fluorescence, triplicate | HEK293 GalR3 CNG cAMP biosensor, membrane potential fluorescence; galR3 fused to GalR1 carboxy tail; challenged with forskolin and galanin at EC90 | 1,600 compounds, 59% hits | inhibition, % at 3 µM | AID 652245, 2013 | shares compounds with GalR3 antag;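 active = inhibition above the primary screen's cutoff, the mean inhibition of all screened compounds plus 3 SD, cut at about 13% in these data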;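 also: 0% = forskolin plus galanin and 100% = forskolin alone with DMSO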
CNG parental = nonspecific cAMP agonists in parental HEK-CNG cells, counter-screen for GalR3 antagonist project, cell-based, fluorescence, high throughput | HEK293-CNG parental cells, cAMP membrane potential fluorescence; normalised: DMSO wells 0%, forskolin wells 100% | activation, % at 3 µM | 1,600 compounds, 10% hits | shares compounds with GalR3 antag | AID 652268, 2013; in the data active = activation above about 1.3%
Gal4-VP16 ctr = Gal4-VP16 luciferase reporter inhibitors, counter-screen for COUP-TFII antagonist project, cell-based, luminescence, HEK293 | inhibition, % at 8.5 µM | 2,500 compounds, 25% hits | shares compounds with NR2F2 inh; in the data active = inhibition above about 13%
COUP-TFII conf = NR2F2 transcriptional activity inhibitors, confirmation, cell-based, luciferase reporter, HEK293, triplicate; shares compounds with NR2F2 inh; AID 687008, 2013; HEK293 NGFI-A luciferase reporter, luminescence; inhibition, % at 8.5 µM; 2,500 compounds, 45% hits;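 active = mean inhibition over three repeats above a set limit taken from the earlier primary screen, cut at about 38% in these data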;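 also: 100% = cells given the luciferase reporter alone without the COUP-TF2 vector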
* hit, by the source's call; / = not tested or not shown.

SMILES	NCOA2 inhibitor	GalR3 antag	NR2F2 inh	SRC1 inh	NCOA3 inh	NR5A2 inv ag	Gal4-VP16 ctr	COUP-TFII conf	others
CC(=O)OC1CC(OC2C(O)CC(OC3C(O)CC(OC4CCC5(C)C(CCC6C5CCC5(C)C(C7=CC(=O)OC7)CCC65O)C4)OC3C)OC2C)OC(C)C1OC1OC(CO)C(O)C(O)C1O (configuration not stated)	60*	22*	77*	92*	89*	99*	56*	78*
O=[N+]([O-])c1ccccc1CCl	-8	1	14	5	-4	6	/	/
Cc1nn(C)c(C)c1/C=C1/CC2C3CC=C4CC(O)CCC4(C)C3CCC2(C)C1=O (configuration not stated)	-29	14*	15	-6	-65	-26	/	/	GalR3 antag conf=30*;CNG parental=0
COP(=O)(OC)C(NC(=O)/C=C/c1ccccc1)C(Cl)(Cl)Cl (configuration not stated)	11	-3	-29	-8	-14	-24	/	/
CCOC(=O)[C@]12Cc3cc(C)ccc3[C@H]1N(C1CCCCC1)C(=O)c1cc(OC)ccc12	19	38*	52*	/	/	94*	25*	36	GalR3 antag conf=47*;CNG parental=3.3*
COC1=CC(=O)[C@]2(C=C1OC)OC[C@@H]1Oc3c(ccc4c3C=CC(C)(C)O4)C(=O)[C@@H]12	1	41*	73*	/	/	/	/	/	GalR3 antag conf=98*;CNG parental=0
COC(=O)C1=C(c2ccc(F)cc2OCc2ccccc2)C[C@@H]2CC[C@H]1N2C(=O)NC1CC1	-1	-1	2	-12	10	-9	/	/
CC1CC2CC(=O)CCC2(C)C2CCC3(C)C(O)CCC3C12 (configuration not stated)	9	-4	-7	5	8	-9	/	/
C[C@]12CC[C@H]3[C@@H](CC[C@]4(O)C[C@@H](O)CC[C@]34C=O)[C@@]1(O)CC[C@@H]2C1=CC(=O)OC1	53*	15*	78*	71*	82*	102*	33*	67*
CC(C)(C)c1ccc(CSc2cnn(C(C)(C)C)c(=O)c2Cl)cc1	10	95*	71*	31	12	44	4	61*	GalR3 antag conf=104*;CNG parental=1
CC12CC[C@H]3[C@@H](CCC4(O)C[C@H](O)CCC34/C=N/NC(=O)c3ccccc3F)C1(O)CCC2C1=CC(=O)OC1 (some centres not stated)	-38	37*	13	-6	-2	-35	/	/	GalR3 antag conf=23*;CNG parental=0
O=C(c1cc(Cl)cc(Cl)c1)N1Cc2ccccc2-n2nncc2C1	-8	-5	1	-6	-11	6	/	/
CCc1cc2c(N3CCN(C)CC3)ncnc2s1	12	-5	1	5	-2	-9	/	/
COc1ccc(C(=O)N/N=C/C23CC[C@@H](O)CC2(O)CC[C@@H]2[C@@H]3CCC3(C)C(C4=CC(=O)OC4)CCC23O)cc1 (some centres not stated)	-53	34*	-6	6	18	10	/	/	GalR3 antag conf=40*;CNG parental=1
C[C@@H]1CN([C@@H](C)CO)C(=O)CCCn2nncc2CO[C@@H]1CN(C)C(=O)Oc1ccccc1	16	0	10	-4	1	13	/	/
CCOC(=O)C(O)(c1ccc(NC(=S)NC(=O)c2ccc(Cl)cc2Cl)c(C)c1)C(F)(F)F (configuration not stated)	22	45*	38*	23	24	5	-4	19	GalR3 antag conf=50*;CNG parental=-1
Oc1ccc(C[C@H]2NCCc3cc(O)c(O)cc32)cc1O	-26	37*	-33	-14	-25	-1	/	/	GalR3 antag conf=53*;CNG parental=2.5*
CC(=O)c1cn(CC(=O)NCCc2c[nH]c3ccccc23)c2ccccc12	19	18*	25	15	11	16	/	/	GalR3 antag conf=58*;CNG parental=0
CN(C)c1ccc(C(=O)N/N=C/C23CC[C@@H](O)CC2(O)CC[C@@H]2[C@@H]3CCC3(C)C(C4=CC(=O)OC4)CCC23O)cc1 (some centres not stated)	-49	42*	36	35	39	37	/	/	GalR3 antag conf=38*;CNG parental=1.4*
CCOC(=O)CNC(=O)N1Cc2cc(-c3cccc(F)c3)ccc2-n2nncc2C1	25	-5	3	19	-10	-9	/	/
CC1CCC/C=C/C2CC(O)CC2C(O)/C=C/C(=O)O1 (configuration not stated)	26	3	59*	9	59	77*	8	34
COC(C)(C)CCCC(C)C/C=C/C(C)=C/C(=O)OC(C)C (configuration not stated)	-19	-3	-17	3	18	14	/	/
CC12CC[C@H]3[C@@H](CCC4(O)C[C@H](O)CCC34/C=N/NC(=O)c3ccccc3[N+](=O)[O-])C1(O)CCC2C1=CC(=O)OC1 (some centres not stated)	-70	0	-13	3	-2	-4	/	/
CC(N)C(=O)NC1C2C(=C(O)CC(O)C2O)C(=O)OC1(C)C(Cl)Cl (configuration not stated)	64*	-7	76*	93*	91*	97*	10	57*
O=C(N/N=C/c1c(O)n(Cc2ccc(F)cc2)c(=O)[nH]c1=O)c1ccccc1O	10	13*	-10	-27	-7	-20	/	/	GalR3 antag conf=6;CNG parental=0
Cc1ccccc1CN1Cc2cnnn2-c2ccccc2C1C#N (configuration not stated)	48	-9	39*	19	14	-17	5	2
